PubChem BioAssay

Test system: XIP peptide (Xip251-270) binding
Test: small-molecule binders of XIP peptide, primary screen, biochemical, small-molecule microarray, fluorescence 635/667 nm, 0.1 µg/mL protein (AID 1182)
Details: fluorescent protein binding, 635 nm, higher = more signal, called active from +8 up or from −8 down

Composite z-score, inactive:
C=CCOC(=O)[C@@H]1[C@H]2C(=O)O[C@H](c3ccccc3)[C@H](c3ccccc3)N2[C@H](c2ccc(OCCOC(=O)[C@H]3C[C@H]4C(=O)N[C@@H](CCCCN(C)C)C(=O)N4[C@H]3c3cccc(OCCO)c3)cc2)[C@@]12C(=O)Nc1ccc(I)cc12 1.78, O=C1O[C@@H](c2ccccc2)[C@@H](c2ccccc2)N2[C@@H](c3ccccc3OCCO)[C@]3(C(=O)Nc4ccc(C#CCCO)cc43)[C@@H](C(=O)N3CCN(c4ncccn4)CC3)[C@H]12 0.665, CC1CC/C=C\[C@H]2OC34C=CCN(C(C)C)C(=O)[C@H]3N(CCCCCO)C(=O)[C@@H]4C2C(=O)O1 (stereo partly specified) -0.572, CCOC(=O)C1=CC[C@@H](c2ccccc2C(F)(F)F)N(S(=O)(=O)c2ccc(C)cc2)C1 0.561, COC(=O)[C@@]1(Cc2ccccc2)[C@H]2c3cc(C(=O)N4CCCC4)n(Cc4ccsc4Br)c3C[C@H]2CN1C(=O)c1ccccc1 0.427, Cc1ccc(S[C@]2(C(=O)O)CC(=O)N(Cc3ccccc3Cl)[C@@H]2c2ccc(CO)cc2)cc1 0.084, C[C@]1(C(=O)O)c2ccccc2C(=O)N(Cc2ccccc2)[C@H]1c1ccc(CO)cc1 -0.339, COCCCNC(=O)[C@@]1(Sc2ccc(C)cc2)CC(=O)N(C2Cc3ccccc3C2)[C@@H]1c1ccc(CO)cc1I 0.0203, CCOC(=O)C[C@H]1[C@H](OC(=O)c2ccc(-c3ccccc3)cc2)[C@@H](NC(=O)C2CCCCC2)c2cc(OCCCO)ccc2N1C(=O)c1ccccc1 -0.264, CCCC=C(CCC)[C@@H](NP(=O)(c1ccccc1)c1ccccc1)c1ccc(C(F)(F)F)cc1 -0.185, O=C1c2ccccc2[C@@]2(Cc3ccccc3N(C3CC3)C2=O)[C@H](c2ccc(CO)cc2)N1C1CCCCC1 -0.241, [N-]=[N+]=NCc1ccccc1C[C@]1(C(=O)NCC(O)CO)N=C(c2ccc(OCCCO)cc2)O[C@H]1c1ccccc1CN=[N+]=[N-] (stereo partly specified) 0.311, C=C(C(=O)CC[C@H](OC(=O)c1cccnc1)c1ccc(CO)o1)C(C)C 1.43, CC(C)N1CC=CC23O[C@@H]4C=CCOC(=O)[C@@H]4[C@H]2C(=O)N(C(C)CO)[C@@H]3C1=O (stereo partly specified) -0.409, COc1cc2c(cc1OC)CN(C(=O)[C@@H]1[C@H]3C(=O)O[C@H](c4ccccc4)[C@H](c4ccccc4)N3[C@H](c3ccccc3OCCO)[C@@]13C(=O)Nc1ccc(C#CC4(O)CCCCCC4)cc13)CC2 0.863, COc1ccc(NN2C(C(O)c3ccccn3)C=CC3C(=O)N(C4CCCCC4)C(=O)C32)cc1 (stereo unspecified) -0.136, O=C(O)[C@H]1C[C@H]2C(=O)N3CCC[C@H]3C(=O)N2[C@H]1c1cccc(OCCO)c1 0.25, CCOC(=O)C[C@H]1[C@H](OC(=O)Cc2ccc3c(c2)OCO3)[C@@H](NC(=O)Cc2ccc(OC)cc2)c2cc(OCCCO)ccc2N1C(=O)c1ccccc1 1.08, O=c1cccc(-c2cccc(Cl)c2)o1 0.165, COC(=O)[C@@]1(Cc2ccccc2)[C@H]2c3cc(C(=O)N4CCCC4)[nH]c3C[C@H]2CN1C(=O)c1ccccc1 0.282, C=C(CCCC)/C(=C/C[C@@H](OC(C)=O)c1ccc(CO)o1)c1cc(C(=O)OC)ccc1OC 0.207, CC(C)CN1C(=O)[C@@]2(Cc3ccccc31)c1ccccc1C(=O)N(Cc1ccccc1C(F)(F)F)[C@H]2c1ccc(CO)cc1 -0.334, CCOC(=O)C[C@H]1[C@H](OC(=O)Cc2ccc3c(c2)OCO3)[C@@H](NC(=O)C2CCCCC2)c2cc(OCCCO)ccc2N1C(=O)c1ccc2ccccc2n1 1.35, C[C@@H](OCc1ccccc1)C1NC(=O)[C@@]23C(=O)N[C@@H](Cc4ccccc4)C2[C@H](C)[C@@]2(C)O[C@H]2C3/C=C/C/C=C\CNC(=O)CNC1=O (stereo partly specified) -0.153, C=C(C(=O)CC[C@H](OC(C)=O)c1cccc(OCCO)c1)C(C)C -0.252, CC=CC(O)C1C=CC2C(=O)N(c3ccccc3)C(=O)C2N1Nc1ccc([N+](=O)[O-])cc1 (stereo unspecified) 0.542, CC(C)C(O)C1C=CC2C(=O)N(C)C(=O)C2N1Nc1ccccc1 (stereo unspecified) 0.292, O=C1c2ccccc2[C@](Cc2ccccc2I)(C(=O)NCc2ccccc2)[C@H](c2ccc(CO)cc2)N1C1CCCCC1 0.353, O=C1C2C=CC(C(O)c3cc(C(F)(F)F)cc(C(F)(F)F)c3)N(Nc3ccc([N+](=O)[O-])cc3)C2C(=O)N1c1ccccc1 (stereo unspecified) 0.131, CC(C)(C)OC(=O)CC[C@]1(C(=O)NCCN2CCOCC2)N=C(c2ccc(OCCCO)cc2)O[C@H]1c1ccccc1 0.471, C=CC[C@@H](OC(=O)Nc1ccc(OC)cc1)c1ccc(OCCO)cc1 0.456, O=C1NC(=O)C2C1C=CC(C(O)c1ccc3c(c1)OCO3)N2Nc1ccccn1 (stereo unspecified) 0.307, Cc1ccc(S[C@]2(C(=O)NC(C)C)CC(=O)N(C3Cc4ccccc4C3)[C@@H]2c2ccc(CO)cc2I)cc1 -0.325, COc1ccc([Si](C)(C)[C@H]2[C@H](CCO)O[C@@]3(C(=O)N(Cc4cccc(N5CCCCC5=O)c4)c4ccccc43)[C@@H]2C)cc1 1.41, COc1ccc([Si](C)(C)[C@H]2[C@H](CC(=O)N3Cc4ccccc4C[C@H]3CO)O[C@@]3(C(=O)N(Cc4cccc(N5CCCCC5=O)c4)c4ccccc43)[C@@H]2C)cc1 0.573, NC(=O)NCC#Cc1ccc2c(c1)[C@]1(C(=O)N2)[C@H](C(=O)Nc2nc3ccccc3s2)[C@H]2C(=O)O[C@H](c3ccccc3)[C@H](c3ccccc3)N2[C@@H]1c1ccc(O)cc1 0.207
